The sample as a whole holds a higher share of hits than the screen did.
IL-1B inflam inh – inhibitors of inflammasome signaling (IL-1 beta secretion); THP-1 LPS/ATP IL-1B secretion, AlphaLISA, 16 h; hits give low values; activity change, % at 57.5 µM; actives 4.7% (n = 360,000); in the data active means activity change below about -50%; inconclusive means mostly about -30% to -49%
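Secreted IL-1B measured by AlphaLISA bead assay after 16 h compound exposure of THP-1 cells; compounds (final up to 57.5 uM) added 1 h before LPS (250 ng/mL) and ATP (1.25 mM) stimulation; lower signal means less secretion.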
TDP1 cell CPT – DT40-hTDP1 cell growth loss with CPT. chicken DT40 Tdp1-/-;hTDP1 cells + 20 nM CPT, ATP luminescence, 48 h. Potency, µM (series often up to 46.2 µM), for inactives: top-dose activity change, negative = growth inhibition, usual class: inhibitors. actives 12% (n = 420,000); further: potency means the concentration at half of the fitted maximal effect; nearly all actives have a fitted effect of over 55% in size
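Cell growth measured by CellTiter-Glo luminescence after a minimum 48 h, 37 C compound exposure with 20 nM CPT in Tdp1-knockout DT40 cells stably expressing hTDP1, seeded 400/well; qHTS titration format.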
DT40 TDP1 no CPT – qHTS for Inhibitors of human tyrosyl-DNA phosphodiesterase 1 (TDP1): qHTS in cells in absence of CPT | Potency, µM (titrated, usually from 46.2 µM), for inactives: top-dose activity change, negative = growth inhibition, most hits filed as inhibitors | AID 686978, 2013 | actives 15% (n = 420,000) | DT40 Tdp1-/- hTDP1 cells, no CPT, ATP luminescence, 48 h; further: potency means the concentration at half of the fitted maximal effect; nearly all actives have a fitted effect of over 55% in size
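Chicken DT40 Tdp1-/- cells complemented with human TDP1, screened without camptothecin (DMSO vehicle only), 400 cells/well. Compounds pin-transferred, cells incubated at 37 °C for at least 48 hr. Growth read as ATP-dependent luminescence (CellTiter-Glo, 30 min at RT).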
HT1080 IDH1KD tx – toxicity to HT-1080 IDH1 knockdown cells (counter line). HT-1080 IDH1 knockdown viability, ATP luminescence, 48 h. Potency, µM (highest dose often 46.1 µM), for the others: at the top dose activity, negative = toxicity, actives largely listed as cytotoxic. actives 2% (n = 360,000);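 further: potency means the concentration at half of the fitted maximal effect; 0% = DMSO wells and -100% = cell-free medium wells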
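Knockdown cells (IDH1KD HT-1080) received compounds 2 h after plating at 750 cells/well and were kept 48 h at 37 °C in 5% FBS RPMI. A CellTiter-Glo luminescence read gave % activity for curve fitting.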
12-LOX inh – inhibitors of human 12S-lipoxygenase ALOX12; P18054; purified 12hLO, xylenol orange hydroperoxide absorbance; Potency, µM (highest dose often 108 µM), for inactives: at the highest dose activity change, negative = inhibition, actives largely listed as inhibitors; actives 1.1% (n = 580,000); further: potency means the concentration at half of the fitted maximal effect
Target sequence (P18054 whole entry, looked up): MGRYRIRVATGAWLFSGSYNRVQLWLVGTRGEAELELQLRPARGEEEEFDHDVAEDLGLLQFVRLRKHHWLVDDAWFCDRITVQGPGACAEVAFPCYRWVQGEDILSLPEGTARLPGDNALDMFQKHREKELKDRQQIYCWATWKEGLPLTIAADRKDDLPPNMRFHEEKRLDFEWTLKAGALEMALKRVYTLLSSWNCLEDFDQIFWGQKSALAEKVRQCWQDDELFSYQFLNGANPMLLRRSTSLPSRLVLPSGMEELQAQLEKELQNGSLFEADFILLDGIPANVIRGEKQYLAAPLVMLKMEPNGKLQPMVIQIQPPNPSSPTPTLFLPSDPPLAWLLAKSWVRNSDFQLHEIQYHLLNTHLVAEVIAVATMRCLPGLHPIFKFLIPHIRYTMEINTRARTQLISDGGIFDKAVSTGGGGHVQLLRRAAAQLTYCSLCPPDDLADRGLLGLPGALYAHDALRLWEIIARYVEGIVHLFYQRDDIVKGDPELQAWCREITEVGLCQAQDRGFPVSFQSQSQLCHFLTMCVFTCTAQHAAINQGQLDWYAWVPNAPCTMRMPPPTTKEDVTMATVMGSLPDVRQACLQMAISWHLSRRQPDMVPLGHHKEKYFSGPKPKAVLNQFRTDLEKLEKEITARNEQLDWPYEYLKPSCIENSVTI
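Hydroperoxide product was detected by ferrous iron/xylenol orange as the 573 to 405 nm absorbance ratio. Arachidonic acid at 40 uM (final) was turned over for 30 min at room temperature by 150 nM human 12hLO, pH 7.0 Hepes buffer, after 15 min compound preincubation.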
HT1080NT lethal – kills 2HG-producing HT-1080-NT fibrosarcoma cells. HT-1080-NT fibrosarcoma viability, CellTiter-Glo ATP luminescence, 48 h. Potency, µM (top dose mostly 46.1 µM), for the others: top-dose activity, negative = less viability, usual class: cytotoxic. actives 1.6% (n = 360,000);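 further: NT is the 2HG producing partner of a matched IDH1 knockdown line; potency means the concentration at half of the fitted maximal effect; 0% = DMSO-treated cells and -100% = media-only wells without cells; nearly all actives have a fitted effect of over 55% in size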
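Toxicity toward the 2HG-producing NT line was scored as %Activity, normalised to DMSO and no-cell wells, from CellTiter-Glo luminescence after 48 hours' treatment.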
* marks the source's active call; other numbers are inactive results; i = inactive; ? = inconclusive; · = no result given; ! = not confirmed by another sample; [ ] = another dose, or the depositor's remark. Unless noted, the call rests on the fitted dose curve; in most records, active means well fitted curve in the direction sought with a large enough effect; inconclusive means small, poorly fitted or top-dose-only effect, or another doubt; inactive means no such curve, though single readings can be large; an effect the other way counts as inactive or inconclusive. Unless noted, on the % scale 0 is the no-effect control and ±100 the full control effect.

SMILES	IL-1B inflam inh	TDP1 cell CPT	DT40 TDP1 no CPT	HT1080 IDH1KD tx	12-LOX inh	HT1080NT lethal
O=C(Cn1ccnn1)N1CCC2(CCCN(CC3CC3)C2=O)C1 (configuration not stated)	·	·	·	·	29.8%	·
Cc1ccc(NC(=O)c2c[nH]c3ccccc23)cc1I	·	·	·	·	33.9%	·
Nc1c(C(=O)NCCc2ccccc2)sc2nc(N3CCOCC3)c3c(c12)CCCC3	?	16.4µM*	23.1µM*	-1.2%	-21.6%	-20.1%
COc1ccc(-c2oc(=O)c3cc(OC)c(OC)cc3c2C#C[C@]2(O)CC[C@H]3[C@@H]4CCc5cc(OC)ccc5[C@H]4CC[C@@]32C)cc1	7.2	?	16.4µM*	4.6%	?	2.0%
COc1ccc(NC(=O)c2oc3ccc(S(=O)(=O)N(C)C4CCCCC4)cc3c2C)cc1Cl	·	9.2µM*	5.8µM*	·	-20.3%	·
COc1ccc(Cn2c(Oc3ccc(C)cc3)nc3c2c(=O)n(C)c(=O)n3C)cc1	·	·	·	·	9.5%	·
Cc1nc2ccccc2c(=O)n1/N=C/c1c(O)ccc2ccccc12	56.8	?	18.4µM*	?	-7.5%	?
N#Cc1ccc(CN2C[C@@H]3C[C@H]2C(=O)N(Cc2ccccc2)c2ccccc2O3)cc1	·	·	·	·	8.8%[176 µM]	·
CCOC(=O)c1oc2ccc(/C=N/O)c(Cl)c2c1C	-2.7	6.8%	-2.4%	-27.6%	-12.2%	?
O=C1NC(c2cccc3ccccc23)Nc2ccccc21 (configuration not stated)	38.6	0.581µM*	0.92µM*	0.731µM*	?	1.3µM*
Cc1noc(-c2ccc(N3CCC(CN4CCCC4=O)CC3)nc2)n1	·	·	·	·	0.2%	·
COc1ccc(/C=C(\C#N)C(=O)Nc2ccccn2)cc1	-16.6	5.4%	-5.0%	7.0%	0.0%	10.9%
O=C(Nc1ccc(F)cc1)c1cccc(N2C(=O)C3C4C=CC(C5CC45)C3C2=O)c1 (configuration not stated)	-74.8*	16.4µM*	?	-20.5%	-13.8%	-9.5%
COc1ccc(OC)c(NC(=O)c2c(NCc3ccc(N(C)C)cc3)sc3c2CCCC3)c1	·	20.6µM*	?	·	?	·
O=C(O)c1ccc(N/N=C/c2ccc3c(c2)OCO3)cc1	3.1	?	?	23.1µM*	?	18.4µM*
COc1ccc(NC(=O)/C(=C\c2ccco2)NC(=O)c2ccco2)cc1	-6.7	3.3%	6.5%	0.2%	?	2.5%
CCN(c1ccccc1)S(=O)(=O)c1ccc(C(=O)Nc2cccc(C)n2)cc1	?	23.1µM*	11.6µM*	-14.5%	-14.2%	0.0%
N#C/C(=C(/O)CN1CCCCC1)c1nc(-c2ccc(Cl)cc2)cs1	14.0	-14.9%	-7.7%	-7.0%[9.24 µM]	-26.9%	-0.1%
O=S(=O)(Nc1nc2ccccc2nc1N1CCN(c2ccccc2F)CC1)c1ccc(Cl)cc1	39.7	?	?	-17.0%	?	-8.2%
O=C(O)CNS(=O)(=O)c1ccc2c(c1)C(=O)c1cc(S(=O)(=O)NCC(=O)O)ccc1-2	10.2	8.4%	6.1%	3.2%	0.0%	7.1%
Cc1cccc(C(=O)N2CCN(C(=O)c3nnn4c3COC(c3ccc(F)cc3)C4)CC2)c1 (configuration not stated)	·	·	·	·	41.6%	·
CCCC12CN3CC(CCC)(CN(C1)C3c1ccc(OC(C)C)cc1)C2=O (configuration not stated)	·	?	16.4µM*	·	-15.8%	·
CSc1cccc(-n2cc(-c3ccc4c(c3)OCO4)[nH]c2=O)c1	-14.0	4.61µM*	5.17µM*	?	·	?
CC(=O)c1ccc(N2CCN(C(=O)C3CCCN(S(=O)(=O)c4ccc(Br)s4)C3)CC2)cc1 (configuration not stated)	·	14.6µM*	9.2µM*	·	-13.6%	·
Cc1nc(CN2CCC3(CC2)CC(c2ccccc2)C(=O)N(C2CC2)C3)no1 (configuration not stated)	·	·	·	·	49.6%	·
SMILES	IL-1B inflam inh	TDP1 cell CPT	DT40 TDP1 no CPT	HT1080 IDH1KD tx	12-LOX inh	HT1080NT lethal
CCC(=O)C1=C(c2ccc(Cl)cc2)N(C(=O)CC)n2c(C)nnc2S1	·	8.2µM*	7.31µM*	·	-18.8%	·
Nc1cnc(Nc2ccc(Br)cc2)nc1N	-6.7	?	14.6µM*	-0.9%	13.3%	4.8%
O=C(CCN1CCCC1Cc1ccccc1)c1ccc2c(c1)OCCO2 (configuration not stated)	-100.7*	2.59µM*	2.31µM*	?	11.7%	-4.5%
Cc1cc(/C=C\c2ccccc2)nc2ccccc12	-52.3*	-6.7%	-23.2%	-24.2%	0.0%	2.1%
Cc1ccc(NC(=O)c2c3c(nc4ccccc24)CCC3)cc1S(=O)(=O)N(C)C	24.4	16.4µM*	?	-10.8%	-4.0%	-11.4%
CCOc1ccc(CCNC(=O)c2cc3c(=O)oc4ccc(C)cc4c3s2)cc1OCC	·	13µM*	?	·	?	·
O=C(NCc1ccco1)C1Cc2ccccc2CN1C(=O)c1ccco1 (configuration not stated)	?	-3.9%	?	-1.1%	-9.7%	10.9%
O=C(CSc1nc2ccc(NC(=O)c3ccccc3C(=O)O)cc2s1)Nc1ccc(F)c([N+](=O)[O-])c1	-60.7*	7.4%	-5.6%	-17.3%	?	?
C=CCNC(=O)C1CCN(c2ccc(S(=O)(=O)N3CCOCC3)cc2Cl)CC1	21.0	-9.3%	-29.2%	-3.5%	-1.2%	0.4%
NS(=O)(=O)c1ccc(CCNS(=O)(=O)c2ccc(Cl)cc2)cc1	-9.0	-12.8%	1.3%	-1.0%	-49.3%	1.9%
O=C(Cc1ccc(F)cc1)N/N=C/c1ccccn1	-12.6	-19.2%	-17.4%	-12.7%	7.5%	-10.0%
Cn1c2ccccc2c(=O)c2ccc(Cl)cc21	-25.1	-3.5%	-29.4%	0.0%	0.2%	-1.1%
O=C([C@@H]1C[C@H](Oc2ccccc2)CN1C(=O)C1CCC1)N1CCOCC1	·	·	·	·	43.8%	·
O=C(COC(=O)/C(=C/c1cccs1)c1cccs1)NC(c1ccccc1)c1ccccc1	-14.9	16.4µM*	16.4µM*	-11.7%	-11.2%	-5.7%
COc1ccc(-c2nc3ccccc3c(=O)n2CCOc2c(C)cccc2C)cc1	44.7	-13.6%	?	10.8%	-6.9%	10.7%
Cc1ccc(/C=C/C(=O)OC(C)C(=O)Nc2ccc(Cl)cn2)o1 (configuration not stated)	i	13µM*	16.4µM*	1.8%	?	16.7%
Cc1ccc(N(CC(=O)NC2CCCCC2)C(=O)CCCC(=O)Nc2ccccn2)cc1	16.6	-18.3%	-23.1%	-1.0%	-6.5%	-1.6%
Cc1ncc(CO)c(CO)c1OCC(O)CN1CCN(c2ccc(F)cc2)CC1 (configuration not stated)	58.9	?	?	7.8%	-1.2%	8.7%
